Settings in all cases: concentration: 1 μM, replicates: in singlicate; n = 1
Assay [1] relates to TESK1.
The test system of assay [2] is TGFBR1.
Assay [3] concerns TGFBR2.
The test system of assay [4] is TIE1.
Assay [5] has as its system T1, TIE2.
T1 construct: gene TEK

For assay [6], the system named is TLK1.
Assay [7] deals with TLK2.
Assay [8] has as its system TNIK.
For assay [9], the system named is TNK1.
Assay [10] deals with TNK2.

Consider 23 compounds from PMC5540273 (PLoS ONE, 2017).
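Also: KINOMEscan kinase panel screen.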

Take `Cc1cccc(Nc2nc(N[C@H]3CCNC3)ncc2C(N)=O)c1.Cl` [GSK2197149]: the “%Inh” value in assay [1] was found to be 23%; in [2], 0%; in assay [3] it was 0%; in assay [4] it was 0%; in [5], 0%; in assay [6], 20%. Also, the “%Inh” value in assay [7] is 0%; in assay [8] it was 78%; in assay [9] it was 47%; in [10], 6%.

Take `CCS(=O)(=O)c1ccc(OC)c(Nc2nccc(-c3c(-c4cccc(NC(=O)c5c(F)cccc5F)c4)nn4ncccc34)n2)c1` [GSK326180]: the “%Inh” value in assay [1] was 2%; in [2] it was 22%; in [3] it was 0%; in assay [4], 47%; in assay [5], 37%; in assay [6] it was 3%. Also, the “%Inh” value came to 0% in [7], 0% in [8], 85% in assay [9] and 48% in assay [10].

For `Cc1ccc(C(=O)Nc2ccc(Nc3ccnc4cc(-c5nccs5)ccc34)cc2O)cc1.Cl` [GW494702], the “%Inh” value in assay [1] is given as 15%; in assay [2], 40%; in assay [3], 0%; in assay [4] it was 16%; in assay [5], 5%; in [6] it was 0%. Moreover, the “%Inh” value in assay [7] amounted to 0%; in assay [8], 36%; in assay [9] it was 46%; in [10], 96.9%.

For the compound `Cc1ccc(C(=O)N2CC[C@@H](O)C2)cc1-n1c(C)cc(OCc2ccc(F)cc2F)c(Br)c1=O`, the “%Inh” value worked out at 0% in assay [1]; 16% in assay [2]; 0% in assay [3]; 0% in [4]; 20% in [5]; 13% in [6]. Moreover, the “%Inh” value in assay [7], in assay [8], in assay [9] and in assay [10] was 0% in each case.

`Fc1ccc(-c2ncn(C3CCNCC3)c2-c2ccnc(Oc3ccc(-c4ccccc4)cc3)n2)cc1` [SB-245391]: the “%Inh” value was 19% in assay [1]; 59% in assay [2]; 16% in assay [3]; 46% in assay [4]; 31% in assay [5]; 3% in assay [6]. In addition, the “%Inh” value is reported as 35% in assay [7], 11% in assay [8], 10% in assay [9] and 0% in assay [10].

With `COCCOCCOc1cc2ncc3c4ccc(C#N)cc4[nH]c3c2cc1OC`, the “%Inh” value was 18% in [1]; 0% in [2]; 0% in assay [3]; 0% in [4]; 0% in assay [5]; 0% in assay [6]. Besides, the “%Inh” value in assay [7] amounted to 0%; in assay [8] it was 87%; in assay [9] it was 0%; in [10] it was 9%.

Turning to `Cn1cc(-c2ccc3c(c2)CCN3C(=O)Cc2cccc(Cl)c2)c2c(N)ncnc21` [GSK2606590], the “%Inh” value was found to be 52% in [1]; 0% in [2]; 0% in [3]; 92.3% in assay [4]; 45% in [5]; 0% in [6]. Further, the “%Inh” value in assay [7] amounted to 0%; in assay [8], 7%; in [9], 11%; in [10], 0%.

`c1ccc(-c2n[nH]cc2Nc2ccnc3ccccc23)nc1` [GW694077]: the “%Inh” value in assay [1] came out at 11%; in assay [2] it was 5%; in [3] it was 56%; in assay [4], 0%; in assay [5] it was 0%; in [6], 0%. Also, the “%Inh” value in assay [7] came out at 0%; in [8], 42%; in assay [9], 0%; in [10], 1%.

Consider `CCCCc1nn2ncccc2c1-c1ccnc(Nc2ccc(N3CCN(C)CC3)cc2)n1` [GW684941], for which the “%Inh” value in [1] is recorded as 39%; in assay [2], 80%; in assay [3], 91%; in assay [4], 93.6%; in [5], 80%; in [6], 0%. Moreover, the “%Inh” value amounted to 0% in assay [7], 25% in [8], 86% in [9] and 62% in [10].

Regarding `COc1cc(Nc2nccc(-c3c(-c4cccc(NC(=O)c5c(F)cccc5F)c4)nn4ncccc34)n2)cc(OC)c1OC` [GSK327238], the “%Inh” value in [1] was determined as 51%; in assay [2] it was 1%; in assay [3], 11%; in assay [4], 90.6%; in assay [5] it was 96.9%; in assay [6], 42%. In addition, the “%Inh” value in assay [7] is recorded as 12%; in assay [8] it was 80%; in assay [9] it was 100%; in assay [10] it was 69%.

On to `Cc1ccc(C)c(NC(=O)NC2CCN(c3ccnc(Nc4ccc(F)cc4)n3)C2)c1` (centres unmarked) [GSK1379720], for which the “%Inh” value is recorded as 28% in assay [1]; 12% in assay [2]; 0% in assay [3]; 0% in [4]; 0% in assay [5]; 0% in assay [6]. For the same compound, the “%Inh” value in assay [7] is 0%; in [8] it was 0%; in [9], 0%; in assay [10] it was 21%.

For the compound `COc1cc(Nc2ncc3c(C)nc(-c4cc5ccccc5[nH]4)n3n2)cc(OC)c1OC` [GW869516], the “%Inh” value in assay [1] came to 1%; in [2] it was 14%; in assay [3], 0%; in assay [4], 46%; in assay [5] it was 32%; in [6], 0%. Moreover, the “%Inh” value in assay [7] is 0%; in assay [8] it was 47%; in assay [9] it was 49%; in assay [10] it was 17%.

In the case of `COc1cccc(-c2ccc3c(NC(=O)C4CC4)n[nH]c3n2)c1` [SB-710903], the “%Inh” value is reported as 36% in [1]; 27% in assay [2]; 0% in assay [3]; 0% in assay [4]; 0% in assay [5]; 3% in [6]. The “%Inh” value in [7] is recorded as 0%; in assay [8], 82%; in [9], 0%; in [10], 9%.

In the case of `CCn1c(-c2nonc2N)nc2c(C#CC(C)(C)O)ncc(OCCCCN)c21.O=C(O)C(F)(F)F.O=C(O)C(F)(F)F` [GSK507274], the “%Inh” value amounted to 57% in [1]; 0% in assay [2]; 0% in assay [3]; 5% in assay [4]; 44% in [5]; 0% in [6]. Also, the “%Inh” value was 0% in assay [7], 0% in [8], 0% in [9] and 11% in assay [10].

Consider `CSc1cccc2c(-c3ccncn3)c(-c3ccc(F)cc3)nn12` [GW514786], for which the “%Inh” value turned out to be 31% in [1]; 28% in assay [2]; 24% in assay [3]; 6% in [4]; 0% in assay [5]; 0% in assay [6]. Further, the “%Inh” value was determined as 0% in assay [7], 0% in [8], 8% in assay [9] and 6% in assay [10].

Take `Nc1ncc(-c2cccnc2)c2scc(-c3ccc4c(c3)CCN4C(=O)Cc3ccccc3)c12` [GSK683281]: the “%Inh” value in assay [1] was determined as 33%; in assay [2] it was 0%; in [3], 0%; in assay [4], 92.5%; in assay [5], 57%; in assay [6], 0%. Further, the “%Inh” value stood at 0% in assay [7], 55% in assay [8], 19% in assay [9] and 59% in [10].

In the case of `Cl.Cl.NCC(C(=O)Nc1cc(Br)c(-c2ccnc3[nH]ccc23)s1)c1ccccc1` (centres unmarked) [GSK1269851], the “%Inh” value is given as 0% in [1]; 0% in assay [2]; 0% in [3]; 51% in assay [4]; 6% in assay [5]; 0% in assay [6]. In addition, the “%Inh” value is given as 0% in assay [7], 11% in [8], 6% in assay [9] and 12% in assay [10].

`c1ccc(-c2cnc3nccnn23)cc1` [AH20685]: the “%Inh” value in [1], in assay [2], in assay [3], in assay [4], in [5] and in assay [6] was 0% each time. For the same compound, the “%Inh” value in assay [7] amounted to 0%; in assay [8], 0%; in assay [9], 9%; in assay [10], 0%.

On to `Clc1ccc(-c2nn3ncccc3c2-c2ccnc(Nc3ccc4c(c3)OCCO4)n2)cc1` [GW829116], for which the “%Inh” value in assay [1] was found to be 11%; in [2], 46%; in [3] it was 23%; in assay [4], 24%; in assay [5] it was 0%; in [6], 0%. Further, the “%Inh” value is listed as 0% in assay [7], 31% in assay [8], 46% in [9] and 0% in [10].

`Cc1ccc(S(=O)(=O)Nc2ccc(Nc3nccc(Nc4cccc5[nH]ncc45)n3)cc2)cc1` [GSK581271]: the “%Inh” value in [1] was determined as 13%; in assay [2] it was 20%; in assay [3], 91.2%; in assay [4], 9%; in assay [5], 0%; in [6] it was 0%. For the same compound, the “%Inh” value in assay [7] came to 0%; in assay [8], 0%; in assay [9] it was 0%; in [10], 27%.

For `COc1cccc(NC(=O)NC2CCN(c3ccnc(Nc4cc(OC)c(OC)c(OC)c4)n3)C2)c1` (centres unmarked) [GSK1379763], the “%Inh” value in [1] is 1%; in assay [2] it was 4%; in assay [3] it was 0%; in assay [4] it was 28%; in assay [5] it was 0%; in assay [6], 10%. For the same compound, the “%Inh” value in assay [7] is reported as 0%; in [8], 0%; in assay [9], 0%; in assay [10], 9%.

Consider `CN(c1ccc(NC(=O)Nc2cc(C(F)(F)F)ccc2F)cc1)c1ccnc(Nc2ccc(S(N)(=O)=O)cc2)n1` [GW809893], for which the “%Inh” value is recorded as 75% in assay [1]; 0% in assay [2]; 6% in [3]; 94.3% in assay [4]; 99.6% in assay [5]; 0% in [6]. Further, the “%Inh” value is reported as 0% in [7], 81% in [8], 54% in assay [9] and 0% in assay [10].

For `O=C(Nc1ccccc1F)NC1CCN(c2ccnc(Nc3ccc(F)cc3)n2)CC1` [GSK1379800], the “%Inh” value in assay [1] was 17%; in assay [2], 36%; in [3] it was 0%; in assay [4] it was 6%; in assay [5], 7%; in assay [6], 0%. Moreover, the “%Inh” value in assay [7] was 0%; in assay [8] it was 0%; in assay [9], 0%; in [10], 15%.
